Measurements as given in PubChem BioAssay AID1159580 (chemical genetic matrix, 2015).
About 2,000 (36%) of roughly 5,500 compounds were called active. About 18% were inconclusive and are not listed. Cut-off read from the data, not from the text of the source: active = normalized growth mostly below about 0.91 (no sharp cut-off); inconclusive = no clear call, values can overlap the other calls; inactive = mostly above about 0.92. The list shows a part of the results.

Test: chemical genetic growth profiling, strain panel (AID 1159580);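 note: tested at 20 µM; growth read once vehicle control cultures reached saturation at 30 °C; 1 = growth at the plate median or of vehicle wells; lower values mean less growth of the strain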
Conditions: growth OD

Measured: normalized growth

Nc1ccc(C(=O)NCC(=O)O)cc1
inactive: S. cerevisiae deletion strains, locus YKL009W, strain mrt4, hits give low values 1.02 | S. cerevisiae deletion strains, locus YKL068W, hits give low values 1 | S. cerevisiae deletion strains, locus YKL085W, strain MDH1 (second series), hits give low values 1.01 | S. cerevisiae deletion strains, locus YKL085W, strain MDH1, hits give low values 1.01 | S. cerevisiae deletion strains, locus YKL160W, strain elf1, hits give low values 1.04 | S. cerevisiae deletion strains, locus YKL190W, strain CNB1, hits give low values 1 | S. cerevisiae deletion strains, locus YKR001C, strain vps1, hits give low values 1.02 | S. cerevisiae deletion strains, locus YKR026C, strain gcn3, hits give low values 1.01 | S. cerevisiae deletion strains, locus YKR091W, strain srl3, hits give low values 0.999 | S. cerevisiae deletion strains, locus YLL001W, strain dnm1, hits give low values 1 | S. cerevisiae deletion strains, locus YLL026W, hits give low values 0.997 | S. cerevisiae deletion strains, locus YLL041C, strain sdh2, hits give low values 1.01 | S. cerevisiae deletion strains, locus YLR027C, strain aat2, hits give low values 1.03 | S. cerevisiae deletion strains, locus YLR039C, strain RIC1, hits give low values 1.01 | S. cerevisiae deletion strains, locus YLR058C, strain SHM2, hits give low values 0.998 | S. cerevisiae deletion strains, locus YLR102C, strain apc9, hits give low values 1.02 | S. cerevisiae deletion strains, locus YLR113W, strain HOG1, hits give low values 0.937 | S. cerevisiae deletion strains, locus YLR221C, strain rsa3, hits give low values 1 | S. cerevisiae deletion strains, locus YLR258W, strain gsy2, hits give low values 1.03 | S. cerevisiae deletion strains, locus YLR262C, strain YPT6 (second series), hits give low values 1.02 | S. cerevisiae deletion strains, locus YLR262C, strain YPT6, hits give low values 1.04 | S. cerevisiae deletion strains, locus YLR268W, strain sec22, hits give low values 1.02 | S. cerevisiae deletion strains, locus YLR320W, strain mms22, hits give low values 1.01 | S. cerevisiae deletion strains, locus YLR330W, strain CHS5, hits give low values 1.01 | S. cerevisiae deletion strains, locus YLR342W, strain FKS1 (second series), hits give low values 0.987 | S. cerevisiae deletion strains, locus YLR342W, strain FKS1, hits give low values 1.02 | S. cerevisiae deletion strains, locus YLR357W, strain rsc2, hits give low values 1.07 | S. cerevisiae deletion strains, locus YLR370C, strain arc18, hits give low values 1.01 | S. cerevisiae deletion strains, locus YLR371W, strain rom2, hits give low values 1 | S. cerevisiae deletion strains, locus YLR384C, strain iki3, hits give low values 1.02 | S. cerevisiae deletion strains, locus YLR418C, strain cdc73, hits give low values 1.04 | S. cerevisiae deletion strains, locus YML016C, strain PPZ1, hits give low values 1 | S. cerevisiae deletion strains, locus YML032C, strain rad52, hits give low values 1.01 | S. cerevisiae deletion strains, locus YML120C, strain ndi1, hits give low values 1 | S. cerevisiae deletion strains, locus YML124C, strain tub3, hits give low values 1.01 | S. cerevisiae deletion strains, locus YMR058W, strain fet3, hits give low values 1.01 | S. cerevisiae deletion strains, locus YMR078C, strain ctf18, hits give low values 1.02 | S. cerevisiae deletion strains, locus YMR125W, strain sto1, hits give low values 1.02 | S. cerevisiae deletion strains, locus YMR129W, hits give low values 1.02 | S. cerevisiae deletion strains, locus YMR205C, strain PFK2, hits give low values 1.03 | S. cerevisiae deletion strains, locus YMR223W, strain ubp8, hits give low values 1.01 | S. cerevisiae deletion strains, locus YMR231W, strain pep5, hits give low values 1.02 | S. cerevisiae deletion strains, locus YMR263W, strain SAP30, hits give low values 1 | S. cerevisiae deletion strains, locus YMR307W, strain GAS1, hits give low values 1.03 | S. cerevisiae deletion strains, locus YNL067W, strain RPL9B, hits give low values 0.99 | S. cerevisiae deletion strains, locus YNL071W, strain lat1, hits give low values 1.03 | S. cerevisiae deletion strains, locus YNL153C, strain GIM3, hits give low values 0.973 | S. cerevisiae deletion strains, locus YNL183C, strain NPR1, hits give low values 0.908 | S. cerevisiae deletion strains, locus YNL209W, strain ssb2, hits give low values 1.01 | S. cerevisiae deletion strains, locus YNL233W, strain BNI4, hits give low values 0.986 | S. cerevisiae deletion strains, locus YNL248C, strain rpa49, hits give low values 1.02 | S. cerevisiae deletion strains, locus YNL250W, strain rad50, hits give low values 1.01 | S. cerevisiae deletion strains, locus YNL271C, strain bni1, hits give low values 1.02 | S. cerevisiae deletion strains, locus YNL298W, strain CLA4, hits give low values 1.03 | S. cerevisiae deletion strains, locus YNL307C, strain MCK1, hits give low values 1.02 | S. cerevisiae deletion strains, locus YNL322C, strain KRE1 (second series), hits give low values 1.01 | S. cerevisiae deletion strains, locus YNL322C, strain KRE1, hits give low values 0.997 | S. cerevisiae deletion strains, locus YNR049C, strain mso1, hits give low values 1.01 | S. cerevisiae deletion strains, locus YNR052C, strain pop2, hits give low values 1.02 | S. cerevisiae deletion strains, locus YOL006C, strain TOP1, hits give low values 0.96 | S. cerevisiae deletion strains, locus YOL012C, strain htz1 1.06 | S. cerevisiae deletion strains, locus YOL147C, strain pex11, hits give low values 1.01 | S. cerevisiae deletion strains, locus YOR001W, strain rrp6, hits give low values 0.986 | S. cerevisiae deletion strains, locus YOR061W, strain CKA2, hits give low values 1.01 | S. cerevisiae deletion strains, locus YOR069W, strain VPS5, hits give low values 1 | S. cerevisiae deletion strains, locus YOR070C, strain gyp1, hits give low values 1.01 | S. cerevisiae deletion strains, locus YOR080W, strain dia2, hits give low values 1.01 | S. cerevisiae deletion strains, locus YOR083W, strain WHI5, hits give low values 0.99 | S. cerevisiae deletion strains, locus YOR106W, strain vam3, hits give low values 1.04 | S. cerevisiae deletion strains, locus YOR136W, strain idh2, hits give low values 1.02 | S. cerevisiae deletion strains, locus YOR144C, strain elg1, hits give low values 1.01 | S. cerevisiae deletion strains, locus YOR184W, strain ser1, hits give low values 1.02 | S. cerevisiae deletion strains, locus YOR231W, strain MKK1, hits give low values 0.97 | S. cerevisiae deletion strains, locus YOR265W, strain rbl2, hits give low values 1 | S. cerevisiae deletion strains, locus YOR270C, strain vph1, hits give low values 1.02 | S. cerevisiae deletion strains, locus YOR290C, strain snf2, hits give low values 1.04 | S. cerevisiae deletion strains, locus YOR316C, strain cot1, hits give low values 1.02 | S. cerevisiae deletion strains, locus YPL051W, strain arl3, hits give low values 1.02 | S. cerevisiae deletion strains, locus YPL078C, strain atp4, hits give low values 1.02 | S. cerevisiae deletion strains, locus YPL106C, strain sse1, hits give low values 1.04 | S. cerevisiae deletion strains, locus YPL240C, strain hsp82, hits give low values 1.01 | S. cerevisiae deletion strains, locus YPL241C, strain CIN2, hits give low values 1 | S. cerevisiae deletion strains, locus YPL256C, strain CLN2, hits give low values 0.936 | S. cerevisiae deletion strains, locus YPR119W, strain clb2, hits give low values 1.01 | S. cerevisiae deletion strains, locus YPR141C, strain kar3, hits give low values 1.01 | S. cerevisiae deletion strains, locus YPR163C, strain tif3, hits give low values 1.01 | S. cerevisiae deletion strains, locus YPR167C, strain met16, hits give low values 1.02 | S. cerevisiae deletion strains, strain wtn01, hits give low values 1.03 | S. cerevisiae strains, strain wild type, hits give low values 0.995
